# Reference: PubChem BioAssay
# Experiment: probe aNog binding to arrayed compounds – biochemical, biotinylated probe, 635/667 nm fluorescence, primary screen (AID 1115);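 further: probe is biotinylated aNog protein used at 0.15 µg/mL for 1 h at 4 C; z-score combines 667 nm fluorescence of each spot with its signal to noise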
# Conditions: small-molecule microarray, higher = more signal
row,SMILES,composite z-score
1,CCN(CC)c1ccc(N2CC=CC34O[C@@H]5C=CCOC(=O)[C@@H]5[C@H]3C(=O)N(CCO)[C@@H]4C2=O)cc1 (stereo not given in full),-0.338
2,CCOC(=O)C1=CC[C@@H](c2ccccc2)N(S(=O)(=O)C[Si](C)(C)C)[C@H]1c1ccccc1,0.509
3,CN(C)CCCC[C@@H]1NC(=O)[C@@H]2C[C@H](C(=O)NCc3ccc(F)cc3)[C@H](c3ccc(O)cc3)N2C1=O,-0.0503
4,C=CCOC(=O)[C@H]1[C@@H]2C(=O)O[C@@H](c3ccccc3)[C@@H](c3ccccc3)N2[C@@H](c2ccc(OCCOC(=O)[C@@H]3C[C@@H]4C(=O)N[C@@H](CC(C)C)C(=O)N4[C@@H]3c3ccc(O)cc3)cc2)[C@]12C(=O)Nc1ccc(I)cc12,0.287
5,COCCCNC(=O)[C@@H]1c2ccccc2C(=O)N(C2CCCCC2)[C@H]1c1ccc(CO)cc1,-0.0633
6,CN(C)CCCC[C@@H]1NC(=O)[C@H]2C[C@@H](C(=O)NCc3ccc(F)cc3)[C@@H](c3ccc(O)cc3)N2C1=O,-0.273
7,COc1ccc(C#Cc2ccc3c(c2)[C@]2(C(=O)N3)[C@H](C(=O)Nc3nc4ccccc4s3)[C@H]3C(=O)O[C@H](c4ccccc4)[C@H](c4ccccc4)N3[C@@H]2c2ccc(OCCO)cc2)cc1,0.302
8,C=CCC(OC(C)=O)[C@@H]1[C@@H](N(Cc2ccc(-c3cccc(C(F)(F)F)c3)o2)C(=O)c2cccc3ccccc23)c2cc(OCCCO)ccc2N1C(=O)c1ccc2ccccc2n1 (stereo not given in full),0.169
9,C[N+](C)(C)CCCC[C@@H]1NC(=O)[C@H]2C[C@@H](C(=O)NCCCCCNC(=O)CS)[C@@H](c3ccc(O)cc3)N2C1=O,-0.373
10,C=CCC(OC(C)=O)[C@@H]1[C@@H](N(Cc2cccc3ccccc23)C(=O)c2cccc3ccccc23)c2cc(OCCCO)ccc2N1C(=O)Cc1ccc2ccccc2c1 (stereo not given in full),0.255
11,COc1ccc(C(O)C2C=CC3C(=O)N(C)C(=O)C3N2Nc2ccc([N+](=O)[O-])cc2[N+](=O)[O-])cc1OCc1ccccc1 (stereo not given),1.38
12,COCCOC(=O)N1C(=O)[C@@]2(c3cc(C#CCC(C(=O)OC)C(=O)OC)ccc31)[C@H](C(=O)N1CCc3cc(OC)c(OC)cc3C1)[C@H]1C(=O)O[C@H](c3ccccc3)[C@H](c3ccccc3)N1[C@@H]2c1ccc(O)cc1,-0.537
13,C=CCNC(=O)[C@@H]1[C@H]2C(=O)O[C@H](c3ccccc3)[C@H](c3ccccc3)N2[C@H](c2ccc(O)cc2)[C@@]12C(=O)Nc1ccc(C#CC3(O)CCCCCC3)cc12,-0.499
14,COCCOC(=O)N1C(=O)[C@@]2(c3ccccc31)[C@H](C(=O)N1CCCCCCC1)[C@H]1C(=O)O[C@H](c3ccccc3)[C@H](c3ccccc3)N1[C@@H]2c1ccc(O)cc1,2.12
15,N#Cc1ccc(C(O)C2C=CC3C(=O)NC(=O)C3N2Nc2ccccn2)cc1 (stereo not given),0.287
16,CC(C)C[C@H]1NC(=O)[C@@]23C(=O)N[C@@H](Cc4ccccc4)C2[C@H](C)[C@@]2(C)O[C@H]2C3/C=C/C/C=C\CNC(=O)[C@@H]2CCCN2C1=O (stereo not given in full),0.283
17,CCCC[C@@H]1C[C@H]1[C@@H](NC(=O)Cc1ccccc1)c1ccc(Cl)cc1,0.905
18,NC(=O)N1C(=O)C2C(C1=O)C1C=C(CCCO)C2C(c2ccc(CN3CCCC3)cc2)N1Cc1cccc(OC(F)(F)F)c1 (stereo not given),0.429

row,SMILES,composite z-score
1,CCOC(=O)C[C@H]1[C@H](OC(=O)c2ccc(C(=O)c3ccccc3)cc2)[C@@H](NC(=O)c2ccc3ccccc3c2)c2cc(OCCCO)ccc2N1C(=O)c1ccc2ccccc2n1,-0.188
2,O=C1NC(=O)C2C1C=CC(C(O)c1ccc(F)cc1)N2Nc1ccccn1 (stereo not given),0.147
3,COc1ccc([Si](C)(C)[C@H]2[C@H](CC(=O)N3Cc4ccccc4C[C@H]3CO)O[C@@]3(C(=O)N(Cc4cccc(N5C(=O)c6cccc7cccc5c67)c4)c4ccccc43)[C@@H]2C)cc1,1.11
4,COC(=O)[C@@]1(Cc2ccccc2)[C@@H]2[C@@H](CC(=O)[C@H]2CC(=O)C(=O)N(C)C)CN1C(=O)c1ccccc1,0.859
5,COC(=O)[C@]1(CO)N=C(c2ccc(OCCCO)cc2)O[C@@H]1c1ccccc1CN=[N+]=[N-],-0.0007
6,CC(C)CNC(=O)[C@@H]1c2ccccc2C(=O)N(C(C)C)[C@H]1c1ccc(CO)cc1,0.49
7,Cc1c(NC(=O)/C(C#N)=C/c2ccc(Cl)cc2)c(=O)n(-c2ccccc2)n1C,0.486
8,O=C1c2ccccc2[C@](Cc2ccccc2I)(C(=O)O)[C@H](c2ccc(CO)cc2)N1Cc1ccccc1,-0.215
9,CCC[C@@H]1C=C(C(=O)OCC)[C@H](c2ccccc2)N1S(=O)(=O)c1ccc(C)cc1,-0.413
10,COCCOC(=O)N1C(=O)[C@@]2(c3cc(C#CCC(C(=O)OC)C(=O)OC)ccc31)[C@H](c1ccc(OCCO)cc1)N1[C@H](c3ccccc3)[C@H](c3ccccc3)OC(=O)[C@H]1[C@@H]2C(=O)N1CCCCCCC1,3.08
11,CCOC(=O)C[C@H]1[C@H](OC(=O)c2ccc(-c3ccccc3)cc2)[C@@H](NC(=O)CC(C)C)c2cc(OCCCO)ccc2N1C(=O)Cc1ccc(OC)cc1,-0.126
12,COCCOC(=O)N1C(=O)[C@@]2(c3cc(C#CCC(C(=O)OC)C(=O)OC)ccc31)[C@H](C(N)=O)[C@H]1C(=O)O[C@H](c3ccccc3)[C@H](c3ccccc3)N1[C@@H]2c1ccc(OCCO)cc1,0.177
13,C=CCC(OC(C)=O)[C@@H]1[C@@H](N(Cc2ccc(-c3cccc(C(F)(F)F)c3)o2)C(=O)c2cccc3ccccc23)c2cc(OCCCO)ccc2N1C(=O)c1ccc2ccccc2c1 (stereo not given in full),0.0649
14,COC(=O)[C@@]1(Cc2ccccc2)[C@H]2c3cc(C(=O)N4CCCC4)n(Cc4ccc(C(F)(F)F)nc4)c3C[C@H]2CN1C(=O)c1ccccc1,1.48
15,C=CC[C@@]1(C(=O)O)N=C(c2ccc(OCCCO)cc2)O[C@@H]1c1ccccc1CN=[N+]=[N-],0.0139
16,COc1ccc([Si](C)(C)[C@H]2[C@H](CCn3cc([C@H](O)c4ccccc4)nn3)O[C@@]3(C(=O)N(C)c4c(Br)cc(C)cc43)[C@@H]2C)cc1,-0.411
17,CC1(C)OC[C@@]23C=C(Br)[C@@H](C[C@H]12)[C@@]1(CO1)C3=O,-0.132
